{"source": "PubChem BioAssay"}
{"tested_on": "Plasmodium falciparum Sir2 (PF13_0152, Sir2A)", "test": "Plasmodium falciparum Sir2A binding compounds – biochemical, small-molecule microarray, 635 nm fluorescence, primary screen (AID 1098);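 note: score merges spot fluorescence intensity with its signal-to-noise ratio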", "details": "fluorescence 635 nm, higher = more signal"}
{"smiles": "CC(C)(C)OC(=O)CC[C@]1(C(=O)NCCN2CCOCC2)N=C(c2ccc(OCCCO)cc2)O[C@H]1c1ccccc1", "composite z-score": 1}
{"smiles": "C=CC[C@@]12N=C(c3ccc(OCCCO)cc3)O[C@@H]1c1ccccc1N(CCS(=O)(=O)c1ccccc1)C2=O", "composite z-score": 1.22}
{"smiles": "CCOC(=O)C[C@H]1[C@H](OC(=O)c2ccccc2-c2ccccc2)[C@@H](NC(=O)CC(C)C)c2cc(OCCCO)ccc2N1C(=O)c1ccc2ccccc2n1", "composite z-score": 0.74}
{"smiles": "COc1ccc(C(O)C2C=CC3C(=O)N(c4ccccc4)C(=O)C3N2Nc2ccccc2)cc1OCc1ccccc1", "note": "(stereo not given)", "composite z-score": 0.964}
{"smiles": "NCCCCCNC(=O)[C@@H]1C[C@@H]2C(=O)N[C@@H](CCCCN)C(=O)N2[C@@H]1c1cccc(OCCO)c1", "composite z-score": 0.858}
{"smiles": "CCCCC(CC)C(O)C1C=CC2C(=O)N(c3ccccc3)C(=O)C2N1Nc1ccc([N+](=O)[O-])cc1", "note": "(stereo not given)", "composite z-score": 1.31}
{"smiles": "CC(C)(C)OC(=O)CC[C@]1(C(=O)O)N=C(c2ccc(OCCCO)cc2)O[C@H]1c1ccccc1CN=[N+]=[N-]", "composite z-score": 0.814}
{"smiles": "C=C(/C(=C/C[C@@H](OC(=O)c1ccncc1)c1ccccc1OCCO)c1cc(C(=O)OC)ccc1OC)C(C)C", "composite z-score": 1.04}
{"smiles": "O=C1O[C@@H](c2ccccc2)[C@@H](c2ccccc2)N2[C@@H](c3ccccc3OCCO)[C@]3(C(=O)Nc4ccccc43)[C@@H](C(=O)NC[C@H](O)c3ccccc3)[C@H]12", "composite z-score": 1.11}
{"smiles": "COCCOC(=O)N1C(=O)[C@@]2(c3cc(C#CC4(O)CCCCCC4)ccc31)[C@H](c1ccccc1OCCO)N1[C@H](c3ccccc3)[C@H](c3ccccc3)OC(=O)[C@H]1[C@@H]2C(N)=O", "composite z-score": 0.651}
{"smiles": "O=c1cccc(-c2cccc(Cl)c2)o1", "composite z-score": 0.261}
{"smiles": "COCCOC(=O)N1C(=O)[C@@]2(c3cc(C#CC4=CCCCC4)ccc31)[C@H](C(=O)N1CCN(c3ncccn3)CC1)[C@H]1C(=O)O[C@H](c3ccccc3)[C@H](c3ccccc3)N1[C@@H]2c1ccc(O)cc1", "composite z-score": 0.827}
{"smiles": "COCC(=C=CC[C@H](O)c1ccc(OCCO)cc1)C[C@H](O)COCc1ccccc1", "composite z-score": 1.56}
{"smiles": "C=C[C@@H](COC(C)=O)NS(=O)(=O)c1ccc(Br)cc1", "composite z-score": 0.549}
{"smiles": "O=C1C2C=CC(C(O)c3cc(C(F)(F)F)cc(C(F)(F)F)c3)N(Nc3ccc([N+](=O)[O-])cc3)C2C(=O)N1c1ccccc1", "note": "(stereo not given)", "composite z-score": 0.905}
{"smiles": "CC(=O)NCCCC[C@@H]1NC(=O)[C@@H]2C[C@H](C(=O)O)[C@H](c3ccc(O)cc3)N2C1=O", "composite z-score": 1.66}
{"smiles": "COCCOC(=O)N1C(=O)[C@@]2(c3cc(C#CC4=CCCCC4)ccc31)[C@H](c1ccc(O)cc1)N1[C@H](c3ccccc3)[C@H](c3ccccc3)OC(=O)[C@H]1[C@@H]2C(=O)Nc1nc2ccccc2s1", "composite z-score": 1.56}
{"smiles": "CC(C)CNC(=O)[C@@H]1c2ccccc2C(=O)N(Cc2cc(F)cc(C(F)(F)F)c2)[C@H]1c1ccc(CO)cc1", "composite z-score": 0.311}
{"smiles": "C=C(C(=O)CC[C@H](OC(C)=O)c1cccc(OCCO)c1)C(C)C", "composite z-score": -0.382}
{"smiles": "O=C1O[C@@H](c2ccccc2)[C@@H](c2ccccc2)N2[C@@H](c3ccc(O)cc3)[C@]3(C(=O)Nc4ccc(C#CCCO)cc43)[C@@H](C(=O)NC[C@H](O)c3ccccc3)[C@H]12", "composite z-score": -0.029}
{"smiles": "CCCN1C(=O)[C@]2(Cc3ccccc3)N=C(c3ccc(OCCCO)cc3)O[C@@H]2c2ccccc21", "composite z-score": 1.25}
{"smiles": "C[C@H]1C2=C3C(CC[C@H]4C(OCc5ccc(F)cc5C(F)(F)F)OC[C@](C)([C@@H]34)N(C(=O)OC(C)(C)C)C2)C2COC(=O)OCC21", "note": "(stereo not given in full)", "composite z-score": 0.0559}
{"smiles": "O=C1c2ccccc2[C@](Cc2ccccc2I)(C(=O)NCCN2CCOCC2)[C@H](c2ccc(CO)cc2)N1Cc1ccccc1", "composite z-score": 1.21}
{"smiles": "COC(=O)[C@@]1(Cc2ccc(OC)cc2)[C@H]2c3cc(C(=O)N(C)C)n(Cc4nc5ccccc5[nH]4)c3C[C@H]2CN1C(=O)c1ccccc1", "composite z-score": 0.432}
{"smiles": "C[C@]1(C(=O)NC2CC2)c2ccccc2C(=O)N(Cc2ccc(OC(F)(F)F)cc2)[C@H]1c1ccc(CO)cc1", "composite z-score": -0.419}
{"smiles": "CN(C)CCCNC(=O)[C@@H]1c2ccccc2C(=O)N(CC23CC4CC(CC(C4)C2)C3)[C@H]1c1ccc(CO)cc1", "composite z-score": 1.15}
{"smiles": "CC1CC/C=C\\[C@H]2OC34C=CCN(C(C)C)C(=O)[C@H]3N(CCCCCO)C(=O)[C@@H]4C2C(=O)O1", "note": "(stereo not given in full)", "composite z-score": 0.382}
{"smiles": "C=CCOC(=O)[C@H]1[C@@H]2C(=O)O[C@@H](c3ccccc3)[C@@H](c3ccccc3)N2[C@@H](c2ccc(OCCOC(=O)[C@H]3C[C@H]4C(=O)N[C@@H](Cc5ccccc5)C(=O)N4[C@H]3c3cccc(OCCO)c3)cc2)[C@]12C(=O)Nc1ccc(I)cc12", "composite z-score": 1.12}
{"smiles": "CC(C)CN1C(=O)[C@@]2(c3ccc([N+](=O)[O-])cc3)CC(=O)N(CC34CC5CC(CC(C5)C3)C4)[C@@H]2c2ccc(CO)cc21", "composite z-score": 0.984}
{"smiles": "C=C(CCCC)/C(=C/C[C@@H](OC(C)=O)c1ccc(CO)o1)c1cc(C(=O)OC)ccc1OC", "composite z-score": 0.416}
{"smiles": "COC(=O)C1(Cc2ccccc2)C=C2C(=C(C(C)C)C(=O)C2C)CN1", "note": "(stereo not given)", "composite z-score": -1.21}
{"smiles": "COc1ccc([Si](C)(C)[C@@H]2[C@@H](CCO)O[C@]3(C(=O)N(Cc4cccc(N5C(=O)c6cccc7cccc5c67)c4)c4ccccc43)[C@H]2C)cc1", "composite z-score": 0.187}
{"smiles": "C=CCC(OC(C)=O)[C@@H]1[C@@H](N(Cc2cc3ccccc3o2)C(=O)Cc2ccc(F)cc2)c2cc(OCCCO)ccc2N1C(=O)c1ccc2ccccc2n1", "note": "(stereo not given in full)", "composite z-score": -0.278}
{"smiles": "C=CCOC(=O)[C@@H]1[C@H]2C(=O)O[C@H](c3ccccc3)[C@H](c3ccccc3)N2[C@H](c2ccc(OCCOC(=O)[C@H]3C[C@H]4C(=O)N[C@@H](CCCC[N+](C)(C)C)C(=O)N4[C@H]3c3ccc(O)cc3)cc2)[C@@]12C(=O)Nc1ccc(I)cc12", "composite z-score": 1.6}
{"smiles": "[N-]=[N+]=Nc1ccccc1[C@@H]1OC(c2ccc(OCCCO)cc2)=N[C@]1(CCS(=O)(=O)c1ccccc1)C(=O)NCCN1CCOCC1", "composite z-score": 1.25}
